Source: PubChem BioAssay

target: Torsin-1A-interacting protein 2 (Homo sapiens) (UniProt Q8NFQ8); test: small molecules binding lysate-expressed LULL1 – cell lysate, human LULL1 lysate, 635/667 nm fluorescence, primary screen (AID 1092); conditions: small-molecule microarray, hLULL1 lysate binding, 635 nm fluorescence; higher = more signal;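 further: probe is lysate of COS7 cells overexpressing human LULL1; score merges per-feature 667 nm fluorescence with signal-to-noise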
Sequence (Q8NFQ8 whole entry, looked up): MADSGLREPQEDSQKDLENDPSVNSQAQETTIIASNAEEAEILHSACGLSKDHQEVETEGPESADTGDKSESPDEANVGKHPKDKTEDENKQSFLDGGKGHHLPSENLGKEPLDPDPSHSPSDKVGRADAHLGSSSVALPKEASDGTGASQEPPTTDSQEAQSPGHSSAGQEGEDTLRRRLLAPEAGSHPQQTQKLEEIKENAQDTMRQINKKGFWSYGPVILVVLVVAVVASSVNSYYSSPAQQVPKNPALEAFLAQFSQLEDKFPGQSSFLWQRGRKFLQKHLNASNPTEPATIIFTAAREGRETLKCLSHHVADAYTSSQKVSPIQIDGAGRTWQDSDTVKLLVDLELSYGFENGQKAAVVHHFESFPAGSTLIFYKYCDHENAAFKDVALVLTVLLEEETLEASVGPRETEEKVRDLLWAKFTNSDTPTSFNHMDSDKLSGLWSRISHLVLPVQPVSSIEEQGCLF

First: C[C@@H]1CC[C@H]2C(=O)N3[C@@H](CC[C@@H](C)[C@@H]3c3cccc(N4CCOCC4)c3)C(=O)N2[C@H]1c1cccc(N2CCOCC2)c1
Second: COc1ccc(C(O)C2C=CC3C(=O)N(C)C(=O)C3N2N2CCCCC2)cc1OCc1ccccc1 (stereo not drawn)
The composite z-score of the first is lower: 0.44 for the first, 2.73 for the second.

First: O=C1c2ccccc2[C@](Cc2ccccc2I)(C(=O)O)[C@H](c2ccc(CO)cc2)N1C1CCCCC1
Second: CC(C)NC(=O)[C@@]1(Cc2ccccc2I)c2ccccc2C(=O)N(C2CCCCC2)[C@H]1c1ccc(CO)cc1
The composite z-score of the first is lower: 2.56 for the first, 3.4 for the second.

Compared with `COCCCNC(=O)[C@@]1(c2ccc([N+](=O)[O-])cc2)CC(=O)N(C2CCCCC2)[C@@H]1c1ccc(CO)cc1`, `COc1ccc(CCNC(=O)[C@@]2(c3ccc([N+](=O)[O-])cc3)CC(=O)N(C(C)C)[C@@H]2c2ccc(CO)cc2)cc1` is higher in composite z-score: 2.04 for the first, 2.99 for the second.

First: C=C(C(=O)CC[C@H](OC(=O)c1ccccc1-c1ccccc1C(=O)O)c1ccc(CO)o1)C(C)C
Second: CC1=C([C@H](O)CCc2ccccc2)[C@H](CO)[C@@H]2C(=O)N(Cc3ccccc3)C(=O)[C@@H]2C1
The composite z-score of the first is higher: 0.662 for the first, -0.2 for the second.

First: CSCC[C@@H]1NC(=O)CC=C[C@@H](C)COC(=O)[C@H](CCSC)NC(=O)CC=C[C@@H](C)COC1=O
Second: CO[C@H]1COC(=O)[C@@H](C)NC(=O)CC=C[C@@H](C)[C@H](OC)COC(=O)CC=C[C@@H]1C
The composite z-score of the first is higher: -0.452 for the first, -0.619 for the second.

Compared with `O=C1O[C@@H](c2ccccc2)[C@@H](c2ccccc2)N2[C@@H](c3ccccc3OCCO)[C@]3(C(=O)Nc4ccc(C#CC5=CCCCC5)cc43)[C@@H](C(=O)O)[C@H]12`, `NC(=O)NCC#Cc1ccc2c(c1)[C@]1(C(=O)N2)[C@H](c2ccccc2OCCO)N2[C@H](c3ccccc3)[C@H](c3ccccc3)OC(=O)[C@H]2[C@@H]1C(=O)N1CCN(c2ncccn2)CC1` is higher in composite z-score: 1.83 for the first, 2.7 for the second.

Compared with `O=C1O[C@@H](c2ccccc2)[C@@H](c2ccccc2)N2[C@@H](c3ccc(OCCO)cc3)[C@]3(C(=O)Nc4ccc(C#CCCO)cc43)[C@@H](C(=O)N3CCN(c4ncccn4)CC3)[C@H]12`, `O=C1O[C@@H](c2ccccc2)[C@@H](c2ccccc2)N2[C@@H](c3ccc(O)cc3)[C@]3(C(=O)Nc4ccccc43)[C@@H](C(=O)N3CCN(c4ncccn4)CC3)[C@H]12` is higher in composite z-score: 2.69 for the first, 2.71 for the second.

First: CC(=O)NCCCC[C@@H]1NC(=O)[C@@H]2C[C@H](C(=O)NCCCCCCN(C)C)[C@H](c3ccc(O)cc3)N2C1=O
Second: CC(=O)NCCCC[C@@H]1NC(=O)[C@H]2C[C@@H](C(=O)NCCCCCCN(C)C)[C@@H](c3ccc(O)cc3)N2C1=O
The composite z-score of the first is lower: 2.4 for the first, 2.97 for the second.

First: O=C(NCc1ccccc1)[C@@]1(CCS(=O)(=O)c2ccccc2)COC(c2ccc(OCCCO)cc2)=N1
Second: COC(=O)[C@@]1(Cc2ccccc2N=[N+]=[N-])N=C(c2ccc(OCCCO)cc2)O[C@H]1c1ccccc1CN=[N+]=[N-]
The composite z-score of the first is higher: 3.6 for the first, 2.6 for the second.

Going from `COc1cc([C@@H]2N[C@H](C(=O)O)Cc3c2[nH]c2ccccc32)cc(OC)c1OC` to `C[N+](C)(C)CCCC[C@@H]1NC(=O)[C@H]2C[C@@H](C(=O)NCc3ccc(F)cc3)[C@@H](c3cccc(OCCO)c3)N2C1=O`, the composite z-score rises from 0.235 to 0.823.

Compared with `COCCOC(=O)N1C(=O)[C@@]2(c3cc(C#CC4=CCCCC4)ccc31)[C@H](C(=O)NC[C@H](O)c1ccccc1)[C@H]1C(=O)O[C@H](c3ccccc3)[C@H](c3ccccc3)N1[C@@H]2c1ccccc1OCCO`, `CN(C)C(=O)[C@@]1(Cc2ccccc2N=[N+]=[N-])N=C(c2ccc(OCCCO)cc2)O[C@H]1c1ccccc1CN=[N+]=[N-]` is higher in composite z-score: 1.91 for the first, 3.57 for the second.

First: CO[C@H]1COC(=O)CC=C[C@H](C)[C@@H](OC)COC(=O)CC=C[C@@H]1C
Second: C#CCCCON=C1C[C@@H](O)[C@@H](O)[C@@H]2[C@@H]3C(=O)N(Cc4ccc5c(c4)OCO5)C(=O)[C@@H]3CC[C@H]12
The composite z-score of the first is lower: -0.787 for the first, 2.79 for the second.

First: O=C(CS)NCCCCCNC(=O)[C@H]1C[C@H]2C(=O)N3CCC[C@H]3C(=O)N2[C@H]1c1ccc(O)cc1
Second: CCCNC(=O)[C@@H]1c2ccccc2C(=O)N(Cc2cc(F)cc(C(F)(F)F)c2)[C@H]1c1ccc(CO)cc1
The composite z-score of the first is lower: 0.0874 for the first, 2.83 for the second.

Compared with `Cc1ccccc1C(O)C1C=CC2C(=O)N(c3ccccc3)C(=O)C2N1Nc1ccc(C#N)cc1` (stereo not drawn), `CCCCCCc1nc(C2CC2)c(C)c2c1[Si](C(C)C)(C(C)C)OC2` is lower in composite z-score: 2.89 for the first, -0.492 for the second.
